Test results as given in the supplement of paper PMC6555819.

Experiments:
Assay in all cases: PBM binding z-score (relative to random genomic background probes); higher = stronger binding; sequences stand for … in GC…GCGATTGACAGCGTAGAATGAAGG
[1] = test system: PPARg:RXRa DBDmut IVT, anti-RXR (DBD mutation: RXRa K156A/R161A, NR concentration 270 nM, RXRa partner concentration 90 nM)
Method in brief: (§1)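 The probes on custom Agilent 4×180K protein-binding microarrays were double-stranded, with 34-nt variable regions bearing direct-repeat seeds, single-nucleotide variants, half-site ablations and random human genomic background sequences. Incubation lasted 1 h with ligand-free nuclear receptor dimers in PBS pH 7.4, 2% milk, 0.02% Triton X-100, 1 mM DTT, 0.2 mg/mL BSA and 0.4 mg/ml salmon testes DNA. Antibodies against each partner (one per run) detected bound dimers, and fluorescence scans were regression-normalized. Binding z-scores take the random background probes as reference.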

[2] = test system: PPARg:RXRa IVT, anti-PPARg (NR concentration 270 nM, RXRa partner concentration 90 nM)
Method in brief: as §1

[3] = test system: PPARg DBDmut:RXRa IVT, anti-PPARg (DBD mutation: PPARg1 K132A/R137A, NR concentration 270 nM, RXRa partner concentration 90 nM)
Method in brief: as §1

[4] = test system: PPARg DBDmut IVT, anti-PPARg (DBD mutation: PPARg1 K132A/R137A, NR concentration 270 nM)
Method in brief: as §1

[5] = test system: PPARg homodimer (NR concentration 180 nM)
Method in brief: as §1

[6] = test system: PXR:RXRa (NR concentration 270 nM, RXRa partner concentration 90 nM)
Method in brief: as §1

[7] = test system: PXR homodimer (NR concentration 270 nM)
Method in brief: as §1

[8] = test system: RARa:RXR (NR concentration 270 nM, RXRa partner concentration 90 nM)
Method in brief: as §1

[9] = test system: RARa homodimer (NR concentration 270 nM)
Method in brief: as §1

[10] = test system: RARb:RXRa (NR concentration 270 nM, RXRa partner concentration 90 nM)
Method in brief: as §1

Row | Sequence | PBM binding z-score [1] | PBM binding z-score [2] | PBM binding z-score [3] | PBM binding z-score [4] | PBM binding z-score [5] | PBM binding z-score [6] | PBM binding z-score [7] | PBM binding z-score [8] | PBM binding z-score [9] | PBM binding z-score [10]
1 | CCGACTGGGGCAGACAGGTTACCATACCATCCGG | 1.38 | 1.47 | 0.134 | -1.89 | -0.172 | -0.453 | -0.382 | -0.441 | -0.217 | 0.69
2 | CGCCCAAGGTCAAGGTCAGTGAAAGAGACTCGAA | 3.15 | 4.18 | 0.61 | -0.556 | 3.84 | 4.83 | 0.538 | 5.32 | 1.22 | 5.62
3 | TAGACAGGGTCAAAGGCCAGAGTACGAATGTCGA | 0.674 | 3.81 | 1.39 | 0.376 | 1.55 | 4.13 | 0.121 | 5.65 | 0.0319 | 4.28
4 | ATCTCTGGGTAACCAAGTTCAGTGAATGCCGAAC | 3.23 | 2.59 | 0.324 | 1.24 | 0.00227 | 2.4 | 1.35 | 0.719 | -0.0126 | 1.24
5 | ACTAGCAGGCCATGTTTGGGTCACTCAAACAAAG | 0.691 | 1.13 | -0.241 | -1.08 | 0.0761 | 0.404 | -0.559 | 1.37 | -0.914 | 1.72
6 | GATACAGGGCCAGCTAGAGGCCAGAGTATGGAAA | -0.745 | -0.681 | -0.858 | -1.22 | -0.793 | -0.72 | -0.244 | -0.464 | -0.203 | 0.56
7 | TGTCAAAGTTCAAAGGTAATGTAAGTATCCACAC | 0.141 | 4.47 | 1.92 | 1.26 | 3.02 | 5.65 | 3.61 | 5.92 | 1.41 | 4.94
8 | CAAACTAGGTCAAAGGTAAAAGTCGAGCCAACCA | 8.99 | 9.08 | 2.75 | 1.05 | 2.75 | 3.48 | -0.123 | 5.33 | 0.696 | 4.21
9 | TCTTGTAGATCAGCAGGCTAAGAAAGCTGGCCAA | 1.35 | 0.0627 | -0.91 | -0.15 | -1.56 | -0.333 | -0.655 | -0.459 | -0.665 | -0.469
10 | CCTACTGGGCCATCAGGTCATTTATATCAACGTT | 3.78 | 5.03 | 0.0191 | 0.266 | 1.09 | 1.59 | 0.478 | 2.06 | 0.492 | 1.75
11 | TCATATAGATAAAGGTGAAAGTCGAACGATATGA | 2.13 | 1.9 | 1.06 | 1.29 | 1.18 | 0.893 | -0.0494 | 1.43 | 0.832 | 1.61
12 | TCATATACGTAAAGGTGAAAGTCGAACGATATGA | 1.6 | 1.61 | 1.06 | 2 | 0.594 | 1.1 | -0.24 | 1.55 | 0.587 | 2.04
13 | ACTTACGGGTCAACGAGGTTATATCACGCGTATA | 2.95 | 3.92 | 0.992 | 1.71 | 2.52 | 5.03 | 3.3 | 4.76 | 0.919 | 4.28
14 | CGTCCAAGGTCAAAGGTCAGTGAAGAGATGACGG | 4.23 | 5.97 | 1.75 | 2.79 | 4.7 | 7.11 | 1.9 | 8.77 | 2.78 | 6.02
15 | CAAACTAGGTCACAGAGGTAAAAGTCCGTGCGTA | 8.62 | 8.89 | 3.39 | 1.6 | 2.55 | 2.53 | 0.79 | 3.47 | 0.948 | 4.35
16 | TCGAGTATGTTAGGGGCATTCAGAATGGCGTCGA | 0.969 | -0.000912 | -0.506 | -1.16 | -0.24 | 0.712 | 0.579 | 0.48 | 0.135 | 0.606
17 | AGAATGAGGTTATACGTAGATCAGGTAAGAAAGT | 4.3 | 2.28 | 1.26 | 0.947 | 0.811 | 1.23 | 0.571 | 2 | 0.262 | 1.52
18 | CAAACTAGGTCGAGAGGTCAAAGTCCGCTTCCCG | 5.89 | 6.2 | 0.871 | -0.159 | 2.68 | 5.25 | 1.9 | 5.44 | 1.21 | 4.24
19 | ATCTCCAGGTAAGACTCAGTTCAGTGAAGAACGC | 0.285 | 0.513 | 0.311 | 1.43 | 1.51 | 1.38 | 1.36 | 0.454 | 0.892 | 0.446
20 | GCAGACAGGTGAAACGCAGTTAACTCAGGGTGGC | 0.917 | 0.29 | -1.71 | -0.986 | -0.869 | -0.255 | -0.841 | 0.164 | -0.965 | 0.589
21 | TCTTGTAGATCAACACGAGGTTAAGAAAGATCGA | 1.48 | 1.07 | 0.862 | 1 | 0.489 | 1.05 | 0.0696 | 1.27 | 0.374 | 0.536
22 | GCTATTAGTTGAATGGGCAACCGAATGATTCTCG | 0.75 | -0.332 | -0.684 | 0.178 | -0.436 | -0.587 | -0.28 | -0.707 | 0.153 | -0.226
23 | ACTATTAGTTGACTTAGGGCCACCGATACGACGC | 0.373 | 0.728 | 1.68 | 1.42 | 0.408 | 0.124 | 0.0401 | 0.753 | 0.459 | 0.755
